JMJD2A Tudor: blocks the human JMJD2A Tudor domain; O75164; AlphaScreen JMJD2A-Tudor / H3K4me3 peptide binding; Potency, µM (series often up to 114 µM), without a hit: at the highest dose activity change, negative = inhibition, actives largely listed as inhibitors; 390,000 compounds, 4.4% hits; AID 504339; further: on the % scale 0 is the no-effect control and ±100 the full control effect; nearly all actives have a fitted effect of over 50% in size
HP1b chromo inh: inhibitors of HP1-beta chromodomain binding to methylated histone tails. P83916. AlphaScreen HP1-beta / biotin-H3K9me3 peptide binding. Potency, µM (series often up to 114 µM), for inactives: top-dose activity change, negative = inhibition, usual class: inhibitors. 390,000 compounds, 0.56% hits; further: nearly all actives have a fitted effect of over 70% in size
Target sequence (P83916 whole entry, looked up): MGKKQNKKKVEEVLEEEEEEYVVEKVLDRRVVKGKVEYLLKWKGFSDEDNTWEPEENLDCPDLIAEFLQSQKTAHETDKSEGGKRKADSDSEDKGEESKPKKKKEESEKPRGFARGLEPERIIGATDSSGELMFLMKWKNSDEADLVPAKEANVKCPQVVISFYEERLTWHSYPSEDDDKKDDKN
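Compound inhibition of the preformed complex between 50 nM HP1-beta and 50 nM biotinylated H3K9me3 peptide was read by AlphaScreen. Buffer was PBS pH 7.4 with 0.01% Tween-20. Incubations ran 30 min at room temperature, with 10 ug/mL donor/acceptor beads.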
Sfp PPTase inh: inhibitors of Bacillus subtilis Sfp phosphopantetheinyl transferase | Q9F4F7 | Biochemical Sfp PPTase activity, qHTS | Potency, µM, inactives show largest response in the series, negative = inhibition, actives largely listed as inhibitors | 310,000 compounds, 3.5% hits;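 further: the enzyme is Sfp with the accession as filed and its product quenches rhodamine fluorescence; 0% = enzyme reaction without inhibitor and -100% = no enzyme wells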
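After 15 min at room temperature with compound, 15 nM Sfp received 5 uM rhodamine-CoA plus 12.5 uM BHQ-2-ybbR (50 mM Hepes pH 7.6, 10 mM MgCl2). Rate came from the fluorescence difference over 30 min, ex 525/em 598 nm.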
G9a inh: blocks human histone lysine methyltransferase G9a; G9a H3K9 monomethylation, AlphaScreen, 2 h; Potency, µM (titrated, usually from 102 µM), for the others: at the highest dose activity, negative = inhibition, hits mostly inhibitors; AID 504332; 350,000 compounds, 8.8% hits; further: on the % scale 0 is the no-effect control and ±100 the full control effect; nearly all actives have a fitted effect of over 75% in size
Target sequence (Q96KQ7 913-1193 limits assumed): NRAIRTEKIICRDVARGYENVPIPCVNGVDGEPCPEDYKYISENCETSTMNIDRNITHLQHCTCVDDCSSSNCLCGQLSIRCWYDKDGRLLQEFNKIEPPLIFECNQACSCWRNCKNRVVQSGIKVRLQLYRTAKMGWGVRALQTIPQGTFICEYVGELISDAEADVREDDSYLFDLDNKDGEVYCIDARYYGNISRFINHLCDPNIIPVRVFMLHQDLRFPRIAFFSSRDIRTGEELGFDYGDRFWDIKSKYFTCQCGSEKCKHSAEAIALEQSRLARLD
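Signal arises when biotinylated H3K9 peptide, once monomethylated, bridges streptavidin donor and antibody-captured acceptor beads. Enzyme at 20 nM was preincubated 15 min with test compounds; peptide 500 nM and SAM 20 uM then reacted for 2 h.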
BAZ2B block: blocks human BAZ2B; Potency, µM (titrated, usually from 114 µM), without a hit: top-dose activity change, negative = inhibition, actives largely listed as inhibitors; AlphaScreen BAZ2B-H3K14Ac peptide displacement; 360,000 compounds, 4.4% hits; further: on the % scale 0 is the no-effect control and ±100 the full control effect; nearly all actives have a fitted effect of over 60% in size
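Protein-peptide AlphaScreen: BAZ2B 50 nM, b-H3K14Ac 50 nM, 1x PBS pH 7.4 + 0.01% Tween-20. Preincubation 30 min RT; cpd 30 min RT (top 110 uM); beads 20 min RT, light-protected.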
TDP1 inh: TDP1 (human) enzyme inhibition; Q9NUW8; recombinant TDP1, AlphaScreen DNA substrate cleavage; Potency, µM (titrated, usually from 130 µM), for inactives: top-dose activity change, negative = inhibition, hits mostly inhibitors; 350,000 compounds, 0.28% hits; further: on the % scale 0 is the no-effect control and ±100 the full control effect; nearly all actives have a fitted effect of over 40% in size
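Here, a 5' biotin and 3' phosphotyrosine-FITC DNA oligonucleotide reports Tdp1 activity: intact substrate bridges AlphaScreen beads, while cleavage leaves a 3' phosphate and drops signal. All incubations at room temperature.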
Starred values were filed as active, the others as inactive; u = inconclusive; x = no result given; [ ] = dose if it differs, or a comment. Shown are actives, neighbours in structure and some others; about 12% of the full set was active somewhere. The call rests on the fitted dose curve; in most records, active means well fitted curve in the direction sought with a large enough effect; inconclusive means small, poorly fitted or top-dose-only effect, or another doubt; inactive means no such curve, though single readings can be large; an effect the other way counts as inactive or inconclusive. Potency means the concentration at half of the fitted maximal effect.

SMILES	JMJD2A Tudor	HP1b chromo inh	Sfp PPTase inh	G9a inh	BAZ2B block	TDP1 inh
CC(C(=O)O)n1c(-c2ccn[nH]2)n[nH]c1=S (configuration not stated)	-11.0%[11.4 µM]	-9.3%	u	u	-16.7%	0.0%
O=C1CCCN1C(=O)CSc1ncnc2sccc12	-35.2%	-7.6%	x	u	u	50.1µM*
COc1cc(-c2cc(C(=O)Nc3cccc(C(C)=O)c3)c3ccccc3n2)cc(OC)c1OC	-15.2%	38.3%	8.1%	-0.7%	-10.6%	x
S=C1NCN(Cc2ccco2)CN1	-9.4%	19.1%	-2.8%	2.4%	1.3%	2.7%
Cc1ccc2c(c1)NC(=O)c1cccnc1N2	-24.5%	-8.4%	11.1%	44.7µM*	3.0%[57.1 µM]	7.0%
COC(=O)CNC(=O)/C=C/c1cc(Br)ccc1OC	-2.8%	39.5%	7.9%	-32.1%	-3.9%	3.7%
COC(=O)[C@@H]1CC[C@H](C)[C@@H](c2ccc(C)cc2)N1C(=O)c1ccc(/C=N\O[C@@H](C)c2cc(-c3c(C)cc(C)cc3C)no2)cc1	x	x	-14.5%	x	x	9.0%[21 µM]
COc1ccc(OS(=O)(=O)c2c(C)noc2C)cc1	18.9%	44.1%	21.8%	42.7%	7.0%	-1.4%
O=C(O)c1cc(NS(=O)(=O)c2cccc3ccccc23)ccc1O	-19.0%	0.0%	-6.5%	-24.9%[59 µM]	-2.4%	5.5%
Cc1ccc(S(=O)(=O)NN2C(=O)c3ccccc3NC2c2ccccc2F)cc1 (configuration not stated)	-4.9%	40.9%	9.2%	6.4%	50.1µM*	x
Cc1ccc(C(=O)NC(=S)Nc2ccc(N3CCOCC3)cc2)cc1C	50.1µM*	u	1.1%	u	20µM*	10.3%
Cc1[nH]c2ccccc2c1C(c1ccncc1)N1CCC(C)CC1 (configuration not stated)	u	-12.3%	-4.2%	28.2µM*	-10.8%	8.4%
O=C(Cc1ccc(NC(=O)C2CCCN(C(=O)C3CCC3)C2)cc1)Nc1cccc(C(=O)N2CCCC2)c1 (configuration not stated)	-6.2%	41.8%	x	x	x	x
CC(C)Oc1cccc(C(=O)Nc2ncn[nH]2)c1	-19.9%	54.3%	-7.1%	x	50.1µM*	2.5%
COC(=O)c1ccc2c(=O)n(-c3ccccc3)c(SCN3C(=O)c4ccccc4C3=O)nc2c1	2.7%	49.5%	-8.4%	28.2µM*	-1.3%	-2.7%
Cc1cccc(-n2c(-c3ccco3)nc3c(cnn3-c3ccccc3C)c2=O)c1	u	-0.3%	x	u	x	4.7%
CSc1nc2nc3c(cc2c(=O)n1-c1ccccc1)COC(C)(C)C3	0.7%	34.9%	3.5%	50.1µM*	-16.1%	2.5%
OCCNCCCCOc1ccc(OCc2ccccc2)cc1	-33.8%	-0.5%	7.0%	18.3%[59 µM]	-9.4%	-2.6%
Cc1n[nH]c(=O)c2c(NC(=O)CSc3ccccc3Cl)oc(C)c12	-17.9%	-0.1%	x	31.6µM*	13.0%	6.0%[0.505 µM]
COc1ccc(NC(=O)CSc2nnc(Cc3ccccc3)o2)c(OC)c1	-10.1%	19.9%	6.3%	-6.6%[59 µM]	2.8%	7.2%
CCOc1ccccc1C(O)C1=CC(=O)c2ccccc2C1=O (configuration not stated)	25.1µM*	-21.2%	x	x	x	x
Cc1cc(C)c(NC(=O)CSc2nnc(Cc3cccn3C)n2-c2ccc(F)cc2)c(C)c1	u	-17.1%	50.1µM*	44.7µM*	u	5.9%
COc1ccc(C2Nc3ccccc3C(=O)N2Cc2ccccc2)cc1Oc1ccc(NC(C)=O)cc1 (configuration not stated)	u	x	x	x	x	0.3%
COc1ccc(-n2nnnc2CNC(=O)c2ccc(S(=O)(=O)N3CCOCC3)cc2)cc1	-10.7%	11.8%	x	-7.5%[0.501 µM]	7.4%	1.4%
COc1ccc(N2CC(C(=O)N[C@@H](C)C(=O)NC3CCCC3)CC2=O)cc1 (some centres not stated)	-9.7%	16.8%	19.6%	x	0.8%	-0.4%
NNC(=O)CSc1c(-c2ccccc2)c2cc(Cl)ccc2[nH]c1=O	-7.7%	34.1%	5.0%	5.9%[2.33 µM]	-11.5%	x
COc1ccc(C)c2sc(NNC(=O)COc3ccccc3)nc12	x	x	56.2µM*	u	-9.6%	1.8%
CCCCCc1cc(=O)oc2c(C(CCN3CCN(c4ccccc4)CC3)c3ccc(N(C)C)cc3)c(OC)cc(OC)c12 (configuration not stated)	22.4µM*	u	-1.8%	u	6.31µM*	9.5%

High-throughput results (PubChem)
